Measured values from article PMC4336329 (PLoS ONE, 2015).
Hit rate of the full screen: of about 310,000 compounds, about 14,000 (4.5%) showed an effect of 50% or more. The effect is printed as a negative number. Shown is part of a subset that was picked to be rich in strong results.

target: human ether-à-go-go-related gene (hERG) potassium channel (human, UniProt Q12809); experiment: primary screen, population patch clamp on CHO cells stably expressing hERG; higher = less effect of the substance
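Also: peak tail current of the secondary pulse compared with the same well before compound.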

human ether-à-go-go-related gene (hERG) potassium channel, sequence (Q12809 whole entry, looked up): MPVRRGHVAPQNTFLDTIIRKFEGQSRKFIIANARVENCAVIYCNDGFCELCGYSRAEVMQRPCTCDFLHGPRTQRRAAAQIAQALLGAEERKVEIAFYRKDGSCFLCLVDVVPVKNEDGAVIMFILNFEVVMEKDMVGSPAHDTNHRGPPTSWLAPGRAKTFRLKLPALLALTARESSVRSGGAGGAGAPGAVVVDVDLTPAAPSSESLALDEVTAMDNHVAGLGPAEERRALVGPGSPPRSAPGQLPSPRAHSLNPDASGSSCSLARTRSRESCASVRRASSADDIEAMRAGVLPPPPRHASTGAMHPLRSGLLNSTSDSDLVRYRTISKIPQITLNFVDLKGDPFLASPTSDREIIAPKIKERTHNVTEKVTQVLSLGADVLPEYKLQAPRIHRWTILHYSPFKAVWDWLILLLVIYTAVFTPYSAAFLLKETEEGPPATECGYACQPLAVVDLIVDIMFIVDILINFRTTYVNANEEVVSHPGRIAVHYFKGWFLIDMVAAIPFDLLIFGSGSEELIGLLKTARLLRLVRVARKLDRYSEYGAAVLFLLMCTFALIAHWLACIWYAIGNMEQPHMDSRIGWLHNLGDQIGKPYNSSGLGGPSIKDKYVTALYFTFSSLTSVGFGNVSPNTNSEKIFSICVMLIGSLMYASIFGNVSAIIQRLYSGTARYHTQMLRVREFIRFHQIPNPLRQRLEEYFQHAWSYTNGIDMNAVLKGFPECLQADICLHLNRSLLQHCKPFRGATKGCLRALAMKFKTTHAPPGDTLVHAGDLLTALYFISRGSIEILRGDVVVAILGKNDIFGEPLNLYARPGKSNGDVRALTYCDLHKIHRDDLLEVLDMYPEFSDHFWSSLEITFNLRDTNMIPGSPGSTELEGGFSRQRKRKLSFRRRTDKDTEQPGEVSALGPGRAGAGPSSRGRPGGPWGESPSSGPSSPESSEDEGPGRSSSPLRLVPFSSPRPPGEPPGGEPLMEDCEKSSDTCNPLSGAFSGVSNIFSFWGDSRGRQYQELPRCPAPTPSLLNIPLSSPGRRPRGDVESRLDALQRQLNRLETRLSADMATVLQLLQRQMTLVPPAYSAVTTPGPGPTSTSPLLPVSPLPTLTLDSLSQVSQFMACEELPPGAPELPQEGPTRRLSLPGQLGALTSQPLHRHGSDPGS

SMILES	hERG current change (%, negative = inhibition) at 10uM
CCc1cc[n+](C2=C([O-])c3ccccc3C(=O)/C2=N\S(=O)(=O)c2cccs2)cc1	-11.6%
O=C(c1ccc(Cn2c(=O)[nH]c3ccsc3c2=O)cc1)N1CCN(c2ccccc2)CC1	7.23%
C[C@@H](C(=O)N[C@@H](Cc1c[nH]c2ccccc12)C(=O)O)n1nnc2ccccc2c1=O	41.7%
Cc1ccc(C)c(S(=O)(=O)Nc2ccc(C(=O)NCCc3ccccn3)cc2)c1	10.2%
O=C1CCCN1CCCNc1ncnc2c1[nH]c1ccc(Cl)cc12	-29.4%
Cc1cccc2sc(N(CCCN(C)C)C(=O)c3ccc4ncsc4c3)nc12	-45%
Cc1ccc(Sc2c(C)nn(C(=O)C3CC3)c2C)cc1	11.6%
O=C1NC(=Nc2ccccc2)c2ccc([N+](=O)[O-])cc21	3.21%
CCCc1nnc(SCC(=O)N2CCCC2)n1Cc1ccco1	1.2%
CC(C)Cc1cc(CN2CCC(CO)(Cc3cccc(C(F)(F)F)c3)CC2)[nH]n1	-78%
O=S(=O)(c1ccc(Cl)cc1)N1CCN(CCc2ccccc2)CC1	-3.7%
CN1CCN(CC(=O)Nc2nc3ccccc3s2)CC1.O=CO	-5.53%
CSC1=N/C(=C\c2ccc3c(c2)OCO3)C(=O)S1	12.3%
CCCCn1c(SCC(=O)N2CCOCC2)nc2ccccc2c1=O	-68.4%
Fc1ccc2c(c1)C(c1ccc(N3CCOCC3)cc1)=NNC(c1cccs1)=N2	-1.96%
O=C(C(Cc1ccccc1)n1cccc1)N1CCN(C2CCCCC2)CC1 (stereo not drawn)	-56.6%
Nc1c(C(=O)c2ccc(Cl)cc2)sc2c1c(=O)[nH]c(=O)n2-c1ccccc1	-24.2%
Cc1cc2cc(CNC(=O)c3ccc4c(c3)OCO4)ccc2[nH]1	-1.85%
CN(CC(=O)NCc1ccc(F)cc1)S(=O)(=O)c1cccc2nsnc12	-21.1%

SMILES	hERG current change (%, negative = inhibition) at 10uM
O=C(COc1ccccc1)N1CCN=C1c1ccccc1	-77.5%
CCN1CCCC(OC(=O)c2cc(-c3ccc(C)cc3)nc3ccccc23)C1.Cl (stereo not drawn)	-8.97%
COc1cccc(CN2CCN(Cc3ccc4c(c3)OCCO4)CC2CCO)c1 (stereo not drawn)	-7.1%
Cc1cc(-c2nnco2)c(C)n1-c1ccccc1	-1.71%
CN(CC(=O)Nc1ccc2c(c1)OCO2)S(=O)(=O)c1cccs1	-26.9%
CCOc1ccc(S(=O)(=O)N(CC(=O)NCc2cccnc2)c2ccc(F)cc2)cc1	-72.5%
COc1ccc(C2=NN(C(=O)CCC(=O)O)C(c3ccc([N+](=O)[O-])cc3)C2)cc1 (stereo not drawn)	10.2%
O=C(Nc1ccc(Cl)cc1)N1CCN(Cc2ccc3c(c2)OCO3)CC1	-27.6%
O=C(Nc1ccccc1)N1CCN(CCc2ccccc2)CC1	-14.5%
COc1ccc(OCc2cc(C(=O)N(C)CC3CCCCO3)no2)c(Cl)c1 (stereo not drawn)	-17.4%
CCOc1ccc(NC(=O)c2c(NC(=O)CN3CCCC3)sc3c2CCC3)cc1	-3.84%
Cc1cc(C)cc(NC(=O)COC(=O)Cn2cnc3c2c(=O)n(C)c(=O)n3C)c1	-41.1%
O=C(c1ccncc1)N1CCN(CCc2ccccc2)CC1	-50.8%
O=C(/C=C/c1ccc(OCCCF)cc1)N1CCOCC1	1.61%
Cc1ccc(/C=C(\C#N)C(=O)NCc2ccco2)o1	3.84%
Cl.O=C(c1cc2c(s1)CCCC2)N1CCN(Cc2ccc3c(c2)OCO3)CC1	-54.2%
Cc1cc(C)c2c(CN3CCCCC3C)cc(=O)oc2c1.Cl (stereo not drawn)	13.9%
NC(=S)Nc1ccc(C(F)(F)F)cc1Cl	0.127%
O=C(C1=C[C@H](c2csc3ccccc23)C[C@H](OCc2ccc(CO)cc2)O1)N1CCN(Cc2ccc3c(c2)OCO3)CC1	12.4%

SMILES	hERG current change (%, negative = inhibition) at 10uM
Cc1ccc(C(=O)N/C(=C/c2ccccc2F)C(=O)NCCCn2ccnc2)cc1	-40.5%
CC(=O)N1N=C(c2ccccc2)CC1c1cn(Cc2ccccc2)c2ccccc12 (stereo not drawn)	-13.6%
Cn1c(-c2ccc(F)cc2)cnc1NCc1ccccc1	-46.7%
CCOc1ccc(OCCC(=O)N(CC)CC(=O)Nc2c(F)cccc2F)cc1	-60.2%
C=CCCCCCCCCC(=O)N1CCN(c2cc3c(cc2F)c(=O)c(C(=O)O)cn3CC)CC1	5.07%
c1ccc(N2CCN(CC3CCCCC3)CC2)cc1	9.61%
Cc1nc2ccc(Br)cn2c1NC(C)(C)C	-20.9%
Cc1ccc(N2CCCn3c2cc(C)c(C#N)c3=O)cc1C	-21.4%
CCCCCN(C(=O)CCC(=O)OCc1cccc(Cl)c1)c1c(N)n(CCCC)c(=O)[nH]c1=O	8.16%
COc1ccc(-n2c(SCC(=O)Nc3ccccc3)nc3c(c2=O)SCC3)cc1	-18.7%
Cc1ccnc2nc(C(=O)OCC(=O)NC3CCCC(C)C3C)nn12 (stereo not drawn)	-10.4%
Cc1ccc(S(=O)(=O)N2CCN(S(=O)(=O)N3CCOCC3)CC2)cc1	13.4%
CCC(C)C(NC(=O)C1CCC(C)CC1)C(=O)NCCc1ccc(S(N)(=O)=O)cc1 (stereo not drawn)	4.32%
O=c1[nH]nc(CNc2ccc(O)cc2)c2ccccc12	-6.61%
Cc1cc(C)cc(N/C(N)=N/c2nc(C)cc(C)n2)c1	-50%
O=C1COc2ccc(C(=O)CSc3nnc(NCc4ccccc4)s3)cc2N1	-9.48%
Cc1cc(C)nc(NS(=O)(=O)c2ccc(NC(=O)COc3ccccc3F)cc2)n1	4.9%
COc1ccc(C(=O)Nc2ccc(CN3CCCCC3)cc2)cc1	-40.3%
COc1cc(CN(C)Cc2cc(=O)oc3cc(C)c(Cl)cc23)ccc1OC(F)F	12%
